The source of these data is PubChem BioAssay.

A short description of assay [1]: compounds binding Alexa647 anti-His antibody – biochemical, small-molecule microarray, 635 nm fluorescence, artefact control for SMM control protein annotation, primary screen (AID 1128).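 Further: score merges feature fluorescence with signal-to-noise for each printed compound spot.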 To be noted: higher = more signal.
The test system of assay [2] is Human papillomavirus type 1a E7 protein (residues 1-88). Description: HPV1a E7 small-molecule binders, primary screen, biochemical, small-molecule microarray, residues 1-88, 635 nm (AID 1129). As to conditions: small-molecule microarray binding, fluorescence 635 nm; higher = more signal.
In assay [3] the target is Focal adhesion kinase 1 (Homo sapiens) (UniProt Q05397). In words: PTK2 protein binding on printed compound slides – biochemical, small-molecule microarray, 635/667 nm fluorescence, BSA, DTT, primary screen (AID 1130).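 Further: composite of spot emission at 667 nm and signal to noise over triplicate slides.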 To be noted: 635 nm fluorescence, higher = more signal.
In assay [4] the test system is Fibrinogen (Alexa647-labelled). Description: Alexa647-fibrinogen binding to printed small molecules – biochemical, small-molecule microarray, 635/667 nm fluorescence, artefact control for SMM control-protein annotation, profiling panel (AID 1131).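 Further: z-score merges 667 nm fluorescence with per-spot signal-to-noise over triplicate slides.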 To be noted: fibrinogen-A647 binding fluorescence, higher = more signal.
Assay [5] addresses Follistatin (Homo sapiens) (UniProt P19883). In words: FST protein binding to printed compounds – biochemical, small-molecule microarray, 635/667 nm fluorescence, primary screen (AID 1132). As to conditions: 635 nm fluorescence, higher = more signal.
Assay [6] deals with Fibroblast growth factor 2 (Homo sapiens) (UniProt P09038). Description: basic fibroblast growth factor binding to printed compounds – biochemical, small-molecule microarray, 635/667 nm fluorescence, primary screen (AID 1133). As to conditions: FGF2, fluorescence 635/667, higher = more signal.
A short description of assay [7]: JC-1 mitochondrial potential readout, lung cancer cells – cell-based, A549, JC-1 fluorescence, basal, 24 h, 100 nL, profiling panel (AID 1138).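 Further: A549 lung adenocarcinoma cells under basal conditions with no added stimulus; test concentration not given here.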 To be noted: higher = more signal.
The subject of another assay is Lefty1. In words: Lefty1 protein binding to printed compounds – biochemical, small-molecule microarray, 635/667 nm fluorescence, primary screen (AID 1139). As to conditions: fluorescence 635/667, higher = more signal.
In assay [8] the test system is wheat germ agglutinin (Triticum aestivum), Alexa647-labelled. In words: Alexa647-WGA lectin binding to printed small molecules – biochemical, small-molecule microarray, 635/667 nm fluorescence, artefact control for SMM control-protein annotation, profiling panel (AID 1140).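 Further: score merges 667 nm feature emission with signal to noise over triplicate slides.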 As to conditions: WGA-A647 binding, 635 nm fluorescence, higher = more signal.
In assay [9] the target is Luciferin 4-monooxygenase (Photinus pyralis) (UniProt P08659). Description: inhibition of purified Photinus pyralis luciferase – biochemical, luminescence, purified enzyme, 2006 set, primary screen (AID 1141).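 Further: cell-free assay with purified firefly luciferase at 100 ng per well in PBS; test concentration not given here.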 To be noted: purified firefly luciferase, SteadyGlo luminescence, 30 min; higher = more signal, called active from +8 up or from −8 down.
The test system of assay [10] is Wnt5a (protein binding on small-molecule microarray). In words: small molecules binding Wnt5a protein – biophysical, small-molecule microarray, 635/667 nm fluorescence, primary screen (AID 1142).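 Further: fluorescence read at 667 nm with signal to noise per printed feature.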 To be noted: 635 nm fluorescence, higher = more signal.
The nature of assay [11]: ATP-based viability of Huh7 replicon cells – cell-based, CellTiter-Glo luminescence, basal, 48 h, cytotoxicity control for HCV replication inhibitor project, primary screen (AID 1143).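 Further: Huh7 hepatoma cells carrying a hepatitis C replication reporter with no stimulus; test concentration not given here.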 As to conditions: higher = more signal, called active from +8 up or from −8 down. Background: In antiviral work, replicon cells carry a viral genome segment that copies itself.
Assay [12] in a line: Pseudomonas biofilm growth suppression – PAO1 strain, BacTiter-Glo luminescence, LB-PBS, primary screen (AID 1144). As to conditions: P. aeruginosa PAO1 biofilm, 12 h, higher = more signal.
Assay [13] is described as follows: basal CRE-LacZ reporter activity in PC12 – cell-based, unstimulated, primary screen (AID 1145). To be noted: no forskolin, luminescence, 4.5 h, higher = more signal, called active from +8 up or from −8 down.
Assay [14] is described as follows: forskolin-driven CRE-LacZ activity in PC12 – cell-based, CRE-LacZ reporter, forskolin-stimulated, primary screen (AID 1146).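 Further: PC12 cells with 6xCRE LacZ reporter stimulated by forskolin 10 µM; beta-galactosidase reporter signal reflecting CREB driven transcription.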 To be noted: luminescence, 4.5 h, higher = more signal, called active from +8 up or from −8 down.
In assay [15] the target is Streptavidin (Streptomyces avidinii) (UniProt P22629). In words: compounds binding control protein streptavidin – biophysical, small-molecule microarray, 635/667 nm fluorescence, artefact control for SMM compound annotation, primary screen (AID 1147).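 Further: signal reflects streptavidin binding to arrayed compounds as a control protein.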 As to conditions: higher = more signal.
The nature of assay [16]: probe aInhba binding on compound microarray – biochemical, small-molecule microarray, 635/667 nm fluorescence, primary screen (AID 1148).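 Further: score merges 667nm spot fluorescence with signal-to-noise for antibody binding to printed compounds.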 To be noted: higher = more signal.
Assay [17] has as its target Torsin-1A (Homo sapiens) (UniProt O14656). Description: TOR1A wild-type binding on microarray – cell lysate, small-molecule microarray, lysate, 635/667 nm, primary screen (AID 1149). As to conditions: COS7 hTOR1A-WT lysate, 635 nm fluorescence, higher = more signal.
The target is the same in assay [18]. In words: torsin A mutant lysate binding on microarrays – cell lysate, small-molecule microarray, COS7 lysate, 635/667 nm fluorescence, primary screen (AID 1150).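 Further: score pools 667 nm emission and signal to noise measuring lysate protein binding.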 To be noted: COS7 hTOR1A mutant lysate, 635 nm fluorescence, higher = more signal.
For assay [19], the system named is Sonic hedgehog protein (Shh). Description: Sonic hedgehog microarray binding compounds – biochemical, small-molecule microarray, 635/667 nm fluorescence, primary screen (AID 1151).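 Further: Shh protein binding to compounds spotted on small-molecule microarray slides; score combines spot fluorescence intensity with signal-to-noise across triplicate slides.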 To be noted: 635 nm fluorescence, higher = more signal.

Each structure is given as a SMILES string. Calls of active or inactive are those of the source. Unless noted, how the calls were made is not given here.

Torsin-1A (Homo sapiens), sequence (O14656 whole entry, looked up): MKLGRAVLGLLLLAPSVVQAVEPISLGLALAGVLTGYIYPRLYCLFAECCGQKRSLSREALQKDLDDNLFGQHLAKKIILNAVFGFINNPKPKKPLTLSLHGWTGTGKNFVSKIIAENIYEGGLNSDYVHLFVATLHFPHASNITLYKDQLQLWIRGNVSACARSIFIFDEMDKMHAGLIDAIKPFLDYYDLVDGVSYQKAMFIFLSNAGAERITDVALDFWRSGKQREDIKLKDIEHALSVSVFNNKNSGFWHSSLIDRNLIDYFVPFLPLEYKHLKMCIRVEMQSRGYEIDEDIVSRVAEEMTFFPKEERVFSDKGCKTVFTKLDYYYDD
Luciferin 4-monooxygenase (Photinus pyralis), sequence (P08659 whole entry, looked up): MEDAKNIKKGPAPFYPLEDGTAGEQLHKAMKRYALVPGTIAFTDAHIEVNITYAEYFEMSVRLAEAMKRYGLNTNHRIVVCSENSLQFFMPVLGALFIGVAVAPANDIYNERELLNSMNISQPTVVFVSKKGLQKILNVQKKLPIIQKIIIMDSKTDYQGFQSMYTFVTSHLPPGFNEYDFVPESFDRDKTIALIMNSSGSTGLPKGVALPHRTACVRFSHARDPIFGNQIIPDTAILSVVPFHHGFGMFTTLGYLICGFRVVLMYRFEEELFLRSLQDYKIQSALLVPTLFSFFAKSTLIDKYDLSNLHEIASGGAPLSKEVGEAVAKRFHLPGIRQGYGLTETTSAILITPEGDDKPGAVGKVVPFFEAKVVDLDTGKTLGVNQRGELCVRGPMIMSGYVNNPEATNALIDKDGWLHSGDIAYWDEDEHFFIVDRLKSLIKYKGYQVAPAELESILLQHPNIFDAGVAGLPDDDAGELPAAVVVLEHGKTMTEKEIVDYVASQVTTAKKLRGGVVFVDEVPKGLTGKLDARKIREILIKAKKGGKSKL
Streptavidin (Streptomyces avidinii), sequence (P22629 whole entry, looked up): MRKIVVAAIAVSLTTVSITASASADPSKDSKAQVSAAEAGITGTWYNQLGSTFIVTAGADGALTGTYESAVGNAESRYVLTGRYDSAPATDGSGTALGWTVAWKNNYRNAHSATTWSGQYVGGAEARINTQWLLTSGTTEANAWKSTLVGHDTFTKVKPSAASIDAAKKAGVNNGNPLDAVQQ
Focal adhesion kinase 1 (Homo sapiens), sequence (Q05397 whole entry, looked up): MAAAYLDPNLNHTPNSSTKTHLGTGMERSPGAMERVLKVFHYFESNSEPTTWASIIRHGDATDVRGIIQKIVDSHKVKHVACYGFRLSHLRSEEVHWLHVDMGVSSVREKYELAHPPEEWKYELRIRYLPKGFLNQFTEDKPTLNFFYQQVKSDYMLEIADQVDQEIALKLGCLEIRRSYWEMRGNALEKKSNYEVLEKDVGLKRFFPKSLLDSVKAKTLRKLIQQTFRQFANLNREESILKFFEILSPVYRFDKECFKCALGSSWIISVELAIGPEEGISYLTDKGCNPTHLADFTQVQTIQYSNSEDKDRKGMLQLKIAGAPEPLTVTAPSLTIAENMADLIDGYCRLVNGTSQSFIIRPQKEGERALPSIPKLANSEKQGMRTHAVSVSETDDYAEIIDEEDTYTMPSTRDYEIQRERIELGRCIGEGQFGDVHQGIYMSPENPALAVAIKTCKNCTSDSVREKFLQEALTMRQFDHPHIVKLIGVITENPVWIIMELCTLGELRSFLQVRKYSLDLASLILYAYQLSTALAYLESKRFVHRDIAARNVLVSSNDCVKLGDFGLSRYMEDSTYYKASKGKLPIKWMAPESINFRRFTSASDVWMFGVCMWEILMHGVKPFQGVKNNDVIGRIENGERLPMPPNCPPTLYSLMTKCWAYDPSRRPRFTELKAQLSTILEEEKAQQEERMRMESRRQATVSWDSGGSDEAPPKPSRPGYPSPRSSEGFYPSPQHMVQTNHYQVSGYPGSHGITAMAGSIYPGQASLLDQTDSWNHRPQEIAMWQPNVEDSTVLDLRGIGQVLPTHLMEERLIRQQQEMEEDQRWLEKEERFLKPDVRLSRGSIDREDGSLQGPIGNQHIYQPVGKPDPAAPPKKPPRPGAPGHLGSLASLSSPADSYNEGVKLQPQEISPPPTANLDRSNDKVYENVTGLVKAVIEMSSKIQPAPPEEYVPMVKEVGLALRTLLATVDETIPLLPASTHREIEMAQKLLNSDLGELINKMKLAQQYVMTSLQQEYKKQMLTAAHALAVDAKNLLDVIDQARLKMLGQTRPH
Follistatin (Homo sapiens), sequence (P19883 whole entry, looked up): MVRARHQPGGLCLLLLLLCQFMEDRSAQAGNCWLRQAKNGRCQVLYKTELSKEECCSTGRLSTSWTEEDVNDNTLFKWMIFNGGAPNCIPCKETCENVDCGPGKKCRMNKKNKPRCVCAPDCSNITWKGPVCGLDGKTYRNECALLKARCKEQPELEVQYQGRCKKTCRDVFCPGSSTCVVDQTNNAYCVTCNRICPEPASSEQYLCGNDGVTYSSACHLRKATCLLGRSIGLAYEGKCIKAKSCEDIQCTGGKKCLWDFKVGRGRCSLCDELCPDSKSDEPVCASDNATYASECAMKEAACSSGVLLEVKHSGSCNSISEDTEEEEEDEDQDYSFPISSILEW
Fibroblast growth factor 2 (Homo sapiens), sequence (P09038 whole entry, looked up): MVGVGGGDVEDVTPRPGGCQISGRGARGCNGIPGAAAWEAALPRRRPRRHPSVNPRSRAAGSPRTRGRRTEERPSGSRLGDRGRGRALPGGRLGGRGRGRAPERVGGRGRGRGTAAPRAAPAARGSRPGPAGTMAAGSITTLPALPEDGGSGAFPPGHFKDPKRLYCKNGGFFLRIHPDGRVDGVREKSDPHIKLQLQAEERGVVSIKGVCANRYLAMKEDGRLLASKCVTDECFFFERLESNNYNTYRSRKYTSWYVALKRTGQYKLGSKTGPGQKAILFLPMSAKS

Turning to `Cc1ccc(S[C@]2(C(=O)NCC(C)C)CC(=O)N(Cc3ccccc3Cl)[C@@H]2c2ccc(CO)cc2I)cc1`, the composite z-score in assay [1] is 0.231; in [2], 0.132; in assay [3] it was -0.47; in assay [4], 0.137; in assay [5], -0.142; in [6] it was -0.131. Moreover, the composite z-score with Lefty1 was -0.7; in assay [8], 0.231; in assay [10] it was -0.296; in assay [15], -0.942; in assay [16] it was -0.176; with Torsin-1A (Homo sapiens) [17] it was -0.276. Moreover, the composite z-score in the assay with Torsin-1A (Homo sapiens) [18] is -0.682; in assay [19], 0.196. In addition, the z-score in [7] was -0.204; in [9] it was 0.272 (inactive); in [11], -0.521 (inactive); in [12], -0.505 (inactive); in [13], -0.904 (inactive); in [14], 0.442 (inactive).

As for `C[n+]1ccc(CCCO)cc1`, the composite z-score in [1] was -0.278; in assay [2], -1.41; in assay [3] it was -0.526; in assay [4], -1.48; in assay [5], 1.37; in assay [6], 1.44. The composite z-score in the assay on Lefty1 was 1.36; in [8] it was -0.72; in assay [10], 0.749; in assay [15], -0.902; in assay [16], 0.196; in the assay with Torsin-1A (Homo sapiens) [17], -0.653. For the same compound, the composite z-score is -0.0965 with Torsin-1A (Homo sapiens) [18] and 2.16 in assay [19]. In addition, the z-score was -0.195 in assay [7]; 0.246 (inactive) in [9]; -0.0513 (inactive) in assay [11]; -0.601 (inactive) in assay [12]; 0.182 (inactive) in assay [13]; 0.58 (inactive) in [14].

As for `C=CCN1C(=O)[C@@]2(O[C@@H](CCO)[C@H]([Si](C)(C)c3ccc(OC)cc3)[C@H]2C)c2cc(N3C(=O)c4ccccc4Oc4ccccc43)ccc21`, the composite z-score was 0.939 in assay [1]; 0.551 in assay [2]; 0.17 in [3]; 0.485 in [4]; 0.144 in assay [5]; 0.675 in assay [6]. Further, the composite z-score in the assay with Lefty1 is 0.24; in [8], 0.615; in assay [10], 0.485; in assay [15], 0.031; in [16] it was -0.102; in the assay with Torsin-1A (Homo sapiens) [17], -0.331. Also, the composite z-score with Torsin-1A (Homo sapiens) [18] is -0.0355; in assay [19] it was 0.23. For the same compound, the z-score is 0.00401 in [7]; -1.49 (inactive) in [9]; -7.93 (inactive) in assay [11]; -1.4 (inactive) in [12]; 18.4 (active) in [13]; -3.87 (inactive) in assay [14].

In the case of `CC=CC(O)C1C=CC2C(=O)N(C)C(=O)C2N1N1CCCCC1` (stereo not given), the composite z-score in assay [1] was 0.523; in assay [2] it was 1.19; in [3] it was 0.518; in assay [4] it was 0.714; in assay [5] it was 1.08; in [6], -0.0299. The composite z-score in the assay on Lefty1 was 0.446; in assay [8] it was 0.864; in [10], 0.251; in [15] it was 0.988; in assay [16] it was -0.15; with Torsin-1A (Homo sapiens) [17] it was 0.74. For the same compound, the figures for the composite z-score (with Torsin-1A (Homo sapiens) [18]; in [19]) were 0.71 and 0.441, respectively. In addition, the z-score in assay [7] is -0.138; in assay [9], -0.451 (inactive); in assay [11] it was 0.173 (inactive); in [12], -0.0466 (inactive); in assay [13] it was 1.79 (inactive); in [14], 0.319 (inactive).

Take `CC(=O)n1cc(C(O)C2C=CC3C(=O)N(Cc4ccccc4)C(=O)C3N2n2cnnc2)c2ccccc21` (stereo not given): the composite z-score in assay [1] is 0.483; in [2] it was 0.0022; in assay [3] it was 0.418; in [4] it was 0.948; in assay [5], 0.0251; in assay [6] it was -0.465. In addition, the composite z-score in the assay with Lefty1 was 0.204; in [8] it was 0.505; in assay [10] it was 0.363; in assay [15], 1.05; in assay [16], -0.152; with Torsin-1A (Homo sapiens) [17], -0.466. The figures for the composite z-score (in the assay with Torsin-1A (Homo sapiens) [18]; in assay [19]) were -0.0022 and 0.204, respectively. In addition, the z-score in assay [7] was -0.463; in assay [9], 0.702 (inactive); in [11], 0.276 (inactive); in assay [12], 1.3 (inactive); in [13] it was 0.631 (inactive); in assay [14] it was -0.696 (inactive).
